PLK1 kinase inh: human PLK1 kinase inhibitors, primary screen, biochemical, TR-FRET. Serine/threonine-protein kinase PLK1 (Homo sapiens), P53350. recombinant PLK1 kinase, TR-FRET peptide phosphorylation. inhibition, % at 10 µM. 0.53% of 97,000 active. AID 619, 2007;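 active means inhibition of 50% or more in the single-concentration screen; inactive means inhibition below 50%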;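 further: 0% = DMSO max control and 100% = H-89 dihydrochloride min control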
Target sequence (P53350 whole entry, looked up): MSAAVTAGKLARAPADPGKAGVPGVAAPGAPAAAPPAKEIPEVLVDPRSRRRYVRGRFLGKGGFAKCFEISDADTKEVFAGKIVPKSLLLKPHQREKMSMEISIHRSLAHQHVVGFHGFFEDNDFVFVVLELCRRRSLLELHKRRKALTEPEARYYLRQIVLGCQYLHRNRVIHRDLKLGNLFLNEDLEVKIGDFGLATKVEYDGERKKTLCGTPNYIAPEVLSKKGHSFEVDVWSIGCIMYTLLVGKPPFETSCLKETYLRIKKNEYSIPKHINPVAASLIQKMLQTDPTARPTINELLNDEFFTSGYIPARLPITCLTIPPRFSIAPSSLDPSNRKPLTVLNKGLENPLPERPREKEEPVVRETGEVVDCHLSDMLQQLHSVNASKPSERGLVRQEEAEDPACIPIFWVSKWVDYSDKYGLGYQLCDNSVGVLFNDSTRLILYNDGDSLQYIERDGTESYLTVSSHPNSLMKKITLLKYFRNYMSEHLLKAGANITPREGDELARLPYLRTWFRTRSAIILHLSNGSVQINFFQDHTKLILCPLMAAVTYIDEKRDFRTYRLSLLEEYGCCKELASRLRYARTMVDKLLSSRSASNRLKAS
PLK1 PBD inh: Plk1 polo box domain binding inhibitors, primary screen, biochemical, fluorescence polarization. Serine/threonine-protein kinase PLK1 (Homo sapiens), P53350. inhibition, %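 (tested at about 20 µM)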. Plk1 PBD phosphopeptide binding. 0.13% of 97,000 active; in the data active means inhibition above about 34%, passing the limit was not always enough
CYP2C19 inh: blockers of cytochrome P450 2C19 activity – biochemical, luminescence, ADME assay, primary screen; P33261; CYP2C19 Supersomes, luciferin-H EGE luminescence, 30 min; inhibition, % at 5 µM; 21% of 96,000 active;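 active means CYP2C19 inhibition above a set limit at 5 µM in the primary screen, cut at about 50% in these data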;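 further: plate controls were negative control wells for no effect and 2.5 mM tranylcypromine positive control for full effect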
CYP2C19 act: human CYP2C19 activators, primary screen, biochemical, luminescence | recombinant CYP2C19, luciferin-H EGE luminescence; stronger effect = higher value; 0 = fully inhibited enzyme, 1 = untreated enzyme | 96,000 tested, under 10 active | activation factor at 5 µM;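 active means activation factor of at least 2 at 5 µM in the primary screen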;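 further: 0 = wells with 2.5 mM tranylcypromine and 1 = vehicle-only wells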
CYP2C9 activ: human CYP2C9 activators, primary screen, biochemical, luminescence | Cytochrome P450 2C9 (Homo sapiens), P11712 | recombinant CYP2C9, luciferin-H conversion; stronger effect = higher value; factor 1 = untreated enzyme, 0 = blocked | activation factor at 5 µM | 1.4% of 96,000 active;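 active means activation factor of 2 or more for CYP2C9 at a 5 µM dose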;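 further: 0 = sulfaphenazole-blocked wells and 1 = vehicle-only wells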
CYP2C9 inhib: blockers of cytochrome P450 2C9 activity – biochemical, luminescence, ADME assay, primary screen. P11712. inhibition, % at 5 µM. 20% of 96,000 active. CYP2C9 Supersomes, luciferin-H conversion;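 active means blocking of liver enzyme CYP2C9 beyond about 50% at 5 µM, limit read from the data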
* marks the source's active call; other numbers are inactive results; . = not tested or not shown. A selection: hits, their analogues and other compounds. The true share with any hit is near 28%.

SMILES	PLK1 kinase inh	PLK1 PBD inh	CYP2C19 inh	CYP2C19 act	CYP2C9 activ	CYP2C9 inhib
CCn1c(SCC(=O)N(Cc2ccccc2)C2CCS(=O)(=O)C2)nc2ccccc2c1=O (stereo not given)	-11.8	-10.1	80.7*	0.2	0	95.3*
Cc1cc(OCC(=O)Nc2ccc(F)c(F)c2)nc(C(C)C)n1	-2.9	-12.8	73.3*	0.3	0.8	17.2
COC(=O)C1C(=O)C2=C(CC1C)NC(C)=C(C(=O)OC1CCCC1)C2c1ccc(N(C)C)cc1 (stereo not given)	-9.3	4.6	54.1*	0.5	0.2	82.5*
COc1ccccc1OCC(=O)N(Cc1nc(-c2ccc(Cl)cc2)no1)C(C)C	-12.6	-2.6	77.6*	0.2	1.6	-64.5
CN(C)S(=O)(=O)N1CCN(S(=O)(=O)c2ccccc2)CC1	-2.7	3.4	79.6*	0.2	0.4	58.1*
CCC1Sc2ccccc2N(CC(=O)NCCC(C)C)C1=O (stereo not given)	-7.2	0.0	30.0	0.7	0.8	17.4
COc1ccc(-n2nc(C(=O)N3CCN(c4ccc(F)cc4)CC3)c3ccccc3c2=O)c(OC)c1	.	.	44.6	0.6	0.4	56.2*
CC(=O)Nc1cccc(NC(=O)C2CC3CCC2C3)c1 (stereo not given)	-2.0	-28.2	17.0	0.8	0.9	13.3
COc1ccc(OC)c(C2=NO[C@@H]3C(=O)N(c4cc(Cl)ccc4OC)C(=O)[C@H]23)c1	-14.7	-6.5	61.8*	0.4	0.8	22.9
Cc1ccc2cc(CCNC(=O)c3ccc4c(c3)OCO4)c(=O)[nH]c2c1C	-12.3	18.4	0.3	1	0.4	59.8*
CCCOC(=O)C1C2C=CC(C3CC23)C1C(=O)OCC(=O)c1ccccc1 (stereo not given)	-7.4	24.1	91.2*	0.1	0.3	73.2*
O=C(NCc1cccc(Cl)c1)c1ccc2c(c1)OCO2	-0.2	2.7	50.2*	0.5	0.9	9.1
Cc1ccc2[nH]c3nc(SCCN4CCOCC4)nnc3c2c1	.	.	6.5	0.9	0.9	10.2
CCOc1ccccc1NC(=O)c1ccccc1N(C)S(C)(=O)=O	11.4	15.3	27.5	0.7	1.1	-11.1
COCc1cc(C)nc(OCC(=O)N/N=C\c2cc(C)n(-c3cccc(C(F)(F)F)c3)c2C)c1C#N	-5.1	-29.3	34.0	0.7	0.3	65.1*
COC(=O)c1ccccc1N1C(=O)[C@@H]2C(c3ccc(Br)cc3)=NO[C@@H]2C1=O	-14.3	9.7	99.3*	0	0.5	45.9
N#C/C(=C/c1ccc(N2CCOCC2)o1)c1nc2ccccc2[nH]1	-98.5	-234.2	.	.	.	.
CCNC(=O)C1CC(=O)N(c2ccc(Br)cc2)C1 (stereo not given)	-9.3	1.8	70.3*	0.3	0.9	7.0
FC(F)(F)c1nc2ccccc2nc1N/N=C\c1ccccc1	-10.3	21.3	20.7	0.8	0.8	24.8
C1=Nc2c(Nc3ccccc3)ncnc2Oc2ccccc21	1.1	-0.5	54.0*	0.5	0.4	61.9*
Cc1c(C(=O)NCCCN2CCOCC2)sc2ncnc(N3CCN(c4ccccc4)CC3)c12	.	.	50.4*	0.5	0.1	91.1*
CN(C)c1cccc(C(=O)n2cc(C(=O)c3cc(F)ccc3O)cn2)c1	-7.1	-1.4	34.8	0.7	1.1	-7.5
O=c1oc(Nc2cccc(F)c2)nc2ccccc12	-12.1	0.3	4.0	1	0.9	8.4
CCn1c(=O)cc(OCC(=O)NC(C)c2ccc3c(c2)OCCO3)c2ccccc21 (stereo not given)	2.7	-32.1	9.9	0.9	0.8	15.7
COC(=O)c1sc(NC(=O)CC(C)C)c(C(=O)OC)c1C	-6.5	-2.9	58.7*	0.4	0.7	26.4
SMILES	PLK1 kinase inh	PLK1 PBD inh	CYP2C19 inh	CYP2C19 act	CYP2C9 activ	CYP2C9 inhib
CCC(C)[C@H](NC(=O)NCc1ccc(Cl)cc1)C(=O)OC (stereo not given in full)	-4.7	-10.2	51.8*	0.5	0.8	22.5
Cc1nn2c(N3CCOCC3)c3c(nc2c1-c1ccccc1)CCCC3	-5.1	-19.6	-8.0	1.1	0.2	76.6*
CC1=C(C(=O)N2CCOCC2)C(c2ccccc2F)C2=C(CCCC2=O)N1 (stereo not given)	-8.2	-6.1	9.5	0.9	1	-4.4
CCN(CC)CCn1c2ccccc2c2cnc(N)c(C#N)c21	52.0*	-19.5	-4.8	1	1	-3.0
CC(C)c1[nH]c(=O)c(C#N)c2c1CSC(C)(C)C2	-7.2	11.1	71.2*	0.3	1	2.8
COc1ccc(C(=O)Nc2cccc(-c3nnc(-c4ccco4)o3)c2)cc1	-3.1	28.3	41.7	0.6	0.4	59.7*
CCOCC(=O)Nc1nc2ccccc2s1	-5.6	16.2	.	.	.	.
O=C(Oc1nsnc1N1CCOCC1)N1CCOCC1	-8.2	11.1	-9.0	1.1	1.1	-9.1
O=[N+]([O-])c1ccc(NNC(=S)Nc2ccccc2)cc1	-2.2	-18.9	58.9*	0.4	0.2	78.6*
CSc1nsc(SCC(=O)Nc2c(C)n(C)n(-c3ccccc3)c2=O)n1	-6.0	33.1	0.0	1	1	4.2
CSc1nnc(Cc2sc(-c3ccccc3)nc2-c2ccccc2)o1	-2.4	-8.3	88.9*	0.1	0	99.7*
CNC(=O)c1cc2cc(Cl)cc(OC)c2oc1=O	-8.9	-28.7	.	.	.	.
O=C(Nc1nccc(-c2cccs2)n1)c1ccccc1Cl	-4.0	-2.7	27.7	0.7	0.9	5.0
O=C(NCc1ccc(F)cc1)C1CCCN(S(=O)(=O)c2cccnc2)C1 (stereo not given)	-11.7	-8.1	18.8	0.8	0.7	28.1
Cc1ccnc2nc(C(=O)Nc3ccc4c(c3)OCO4)nn12	-10.4	0.3	75.3*	0.2	0.6	43.9
COc1cc(OC)c(C2=NOC(C(=O)O)C2)cc1Cl (stereo not given)	-15.1	3.2	-7.7	1.1	1.6	-62.8
CCOC(=O)C1=C(O)/C(=C/c2cn(CC(=O)NCC3CCCO3)c3ccccc23)SC1=Nc1ccc(C)cc1 (stereo not given)	-7.0	9.8	.	.	.	.
Cc1cccc(OC(=O)CN2C(=O)C3C4CCC(C4)C3C2=O)c1C (stereo not given)	-12.1	-38.1	30.5	0.7	0.9	6.1
COc1cccc(/C=N/NC(=O)CSc2nnc(C)n2-c2ccccc2)c1O	-11.9	-10.3	-4.6	1	1.1	-5.2
CCOc1ccccc1N(CC(=O)NCc1ccc(OC)cc1)S(C)(=O)=O	-8.6	-19.7	88.9*	0.1	0.4	62.2*
COc1ccc(CCNC(=O)CCCn2c(=O)[nH]c3cc(OC)c(OC)cc3c2=O)cc1OC	-7.0	26.6	.	.	.	.
Nc1ncc(Br)cc1S(=O)(=O)NCCC(=O)Nc1cccc(Cl)c1	1.6	-25.0	66.3*	0.3	0.6	41.3
